Sfp inh – blocks B. subtilis Sfp PPTase activity. Q9F4F7. actives 3.5% (n = 310,000). AID 1490. Biochemical Sfp PPTase activity, qHTS. Potency, µM, for the others: largest response in the series, negative = inhibition, most hits filed as inhibitors;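 also: the enzyme is Sfp with the accession as filed and its product quenches rhodamine fluorescence; 0% = enzyme reaction without inhibitor and -100% = no enzyme wells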
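Sfp 15 nM + cpd, 15 min RT; start w/ rhodamine-CoA 5 uM, BHQ-2-YbbR 12.5 uM (final); 50 mM Hepes pH 7.6, 10 mM MgCl2, 0.01% NP-40, 0.01% BSA; read 525/598 nm at 0 and 30 min.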
Tau fluor cs – counter-screen for tau fibril formation inhibitors; tau K18 P301L Alexa594 fluorescence, heparin fibrillization; Potency, µM (doses to about 57.7 µM), for inactives: at the top dose activity change, negative = decrease; actives 0.93% (n = 280,000); also: nearly all actives have a fitted effect of over 55% in size
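Human tau K18 P301L (15 uM unlabeled, 0.24 uM Alexa 594-labeled) in 100 mM sodium acetate pH 7 with 20 uM heparin, 6 hr at 37 C. ThT 30 uM added, 1 hr ambient; Alexa 594 FP and total fluorescence read at 555/632 nm.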
Tau fibril FP – inhibitors of human tau fibril formation | K18 P301L tau heparin fibrillization, Alexa594 FP, 6 h | Potency, µM (doses to about 57.7 µM), for inactives: at the top dose activity, negative = inhibition, usual class: inhibitors | actives 0.39% (n = 280,000) | P10636; also: nearly all actives have a fitted effect of over 55% in size
Target sequence (P10636 561-689 P618L limits assumed): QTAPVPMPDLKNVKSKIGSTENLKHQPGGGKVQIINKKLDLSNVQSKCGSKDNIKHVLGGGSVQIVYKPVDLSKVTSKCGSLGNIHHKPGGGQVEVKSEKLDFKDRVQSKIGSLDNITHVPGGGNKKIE
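Quantitative HTS format: compounds meet 15 uM recombinant K18 P301L tau and Alexa 594-tau tracer in 100 mM sodium acetate pH 7; 20 uM heparin triggers fibrillization at 37 C over 6 hr; FP gives the signal.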
PLK1 PBD block – PLK1 (human) polo-box domain binding inhibition. Plk1 PBD binding of FITC phosphopeptide, fluorescence polarization. Potency, µM, inactives show max response, negative = inhibition, actives largely listed as inhibitors. actives 2.8% (n = 360,000). P53350; also: series mostly up to about 57 µM; nearly all actives have a fitted effect of over 65% in size
Tau fibril ThT – tau fibrillization inhibition (ThT binding); P10636; recombinant tau K18 P301L (four-repeat tau fragment), heparin-induced fibrillization, ThT fluorescence; Potency, µM (doses to about 57.4 µM), for inactives: top-dose activity, negative = inhibition, most hits filed as inhibitors; actives 2.1% (n = 270,000); also: nearly all actives have a fitted effect of over 55% in size
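In this qHTS, human K18 P301L tau is incubated with compound and heparin for 6 hr at 37 C, and Thioflavin T fluorescence then reports fibril load.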
VDR inh – inhibitors of human vitamin D receptor | VDR-SRC2-3 peptide fluorescence polarization, 2 h | Potency, µM, inactives show max response, negative = inhibition, actives largely listed as inhibitors | actives 0.93% (n = 400,000) | AID 504847
Target sequence (P11473 whole entry, looked up): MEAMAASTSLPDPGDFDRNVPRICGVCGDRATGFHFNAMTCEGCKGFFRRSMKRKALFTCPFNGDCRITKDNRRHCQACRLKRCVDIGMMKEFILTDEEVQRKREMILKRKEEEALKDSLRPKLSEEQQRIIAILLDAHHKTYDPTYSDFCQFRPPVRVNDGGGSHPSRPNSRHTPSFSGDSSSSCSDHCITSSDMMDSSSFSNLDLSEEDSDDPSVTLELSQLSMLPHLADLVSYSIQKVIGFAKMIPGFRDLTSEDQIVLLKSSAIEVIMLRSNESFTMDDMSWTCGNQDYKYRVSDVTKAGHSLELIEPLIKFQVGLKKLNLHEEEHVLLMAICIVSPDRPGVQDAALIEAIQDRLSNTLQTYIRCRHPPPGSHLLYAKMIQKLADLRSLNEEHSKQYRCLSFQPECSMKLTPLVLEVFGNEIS
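Reagent solutions, kept cold and dark, are dispensed first; compounds are then pinned in at 23 nl, plates briefly spun, and incubated 2 h at ambient temperature. Inhibition of VDR–SRC2-3 peptide binding is read by fluorescence polarization.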
* marks the source's active call; other numbers are inactive results; ? = inconclusive; / = not tested or not shown; [ ] = another dose, or the depositor's remark. Shown are actives, neighbours in structure and some others; about 6% of the full set was active somewhere. Calls follow the shape of the dose curve; as a rule, active = well fitted curve in the direction sought with a large enough effect; inconclusive = small, poorly fitted or top-dose-only effect, or another doubt; inactive = no such curve, though single readings can be large; an effect the other way counts as inactive or inconclusive. Unless noted, % is scaled to controls: 0 for no effect and ±100 for the full control effect; potency is read from the fitted curve at half-maximal effect.

SMILES	Sfp inh	Tau fluor cs	Tau fibril FP	PLK1 PBD block	Tau fibril ThT	VDR inh
COc1cccc(-c2noc(Cn3nc(C)c([N+](=O)[O-])c3C)n2)c1	35µM*	-6%	-1%	19µM*	-3%	-28%
CCN(C(=O)CSc1ncc2c(n1)-c1cc(Cl)ccc1N(Cc1ccccc1)S2(=O)=O)c1cccc(C)c1	/	-4%	2%	/	-6%	-11%
Cc1cccc2cc(CN(Cc3ccc(F)cc3)C(=O)N3CCOCC3)c3nnnn3c12	11%	-7%	-7%	24µM*	-3%	-13%
Nc1ccn([C@@H]2O[C@H](C(=O)N[C@H]3c4ccccc4C[C@H]3O)[C@@H](O)[C@H]2O)c(=O)n1	/	/	/	-3%	/	/
CN(Cc1ccco1)c1cc(-c2ccoc2)ncn1	32µM*	/	/	/	/	28µM*
COc1ccc(N2C(=O)C3CCCN3C2c2cccc(C)c2)cc1Cl (centres undefined)	8%	-7%	-6%	2%	-9%	-2%
N#Cc1c(NC(=O)c2cccnc2)sc2c1CCC2	6%	-19%	4%	-20%	?	-3%
Fc1ccc(/C=N/c2c(-c3ccc(F)cc3)nc3n2CCS3)cc1	-13%	-27%	2%	-2%	?	0%
COc1cc(C)nc(Nc2nc(C)c(C(C)=O)s2)n1	-1%	1%	-12%	3µM*	?	-14%
CC1CCN(C(C)C(=O)Nc2ccccc2-c2ccccc2)CC1 (centres undefined)	-12%	-6%	-1%	-4%	-11%	-5%
CC(C)CN(C(=O)CN(C)C(=O)c1ccco1)c1c(N)n(CC(C)C)c(=O)[nH]c1=O	/	/	/	-3%	/	4%
COc1ccc(Nc2cc(C(=O)NCCCN3CCOCC3)c3ccccc3n2)cc1OC	6%	?	?	-7%	?	-2%
CC(=O)N1CC[n+]2c(-c3ccc(Cl)cc3Cl)csc21	32µM*	-11%	?	?	?	40µM*
O=C(Nc1ccccc1Cl)c1ccccc1	9%	-2%	3%	10%	-5%	-7%
CCc1nnc(NS(=O)(=O)c2ccc(NC(=O)/C=C/C(=O)O)cc2)s1	50µM*	/	/	-38%	/	-4%
CCOC(=O)C1=C(SCC)c2cc3c(n2C1=O)CCCC3	-24%	?	?	-13%	11µM*	?
CCCCn1c(=O)[nH]c(=O)c2c1nc(Cn1ncc(Cl)c(Cl)c1=O)n2CCC	8%	/	/	30µM*	/	?
CCOC(=O)c1ccc(N2C(=O)c3[nH]nc(-c4ccc(C)cc4)c3C2c2ccc(O)c(OCC)c2)cc1 (centres undefined)	/	?	?	/	0%	-24%
COc1cc(/C=N/Nc2nc3ccccc3[nH]2)ccc1O	11µM*	?	?	-4%	5µM*	-7%
COc1ccc(Nc2cc(C(=O)NCCCN(C)Cc3ccccc3)c3ccccc3n2)c(OC)c1	/	?	?	/	?	2%
CCOc1ccc(Nc2oc(-c3ccc(COc4ccc(OC)cc4)o3)nc2C#N)cc1	/	?	-2%	/	?	0%
CCNc1nc(C#N)nc(NCC)n1	/	/	/	/	/	-17%
CCNc1ncc2nc(-c3cc(F)cc(F)c3)c(=O)n(CCOC)c2n1	13%	/	/	/	/	-22%
Cc1cc2c(cc1S(=O)(=O)N(CCN(C)C)Cc1ccco1)OCC(=O)N2	/	8%	-2%	/	4%	8%
COCCN1C=C2C(=O)C(C)(OC(=O)CCC(=O)OC)C(=O)C(Br)=C2C=C1c1ccc(OC)cc1 (centres undefined)	-13%	-9%[11.6 µM]	-5%[11.6 µM]	?	-11%[11.5 µM]	22µM*
SMILES	Sfp inh	Tau fluor cs	Tau fibril FP	PLK1 PBD block	Tau fibril ThT	VDR inh
CCOC(=O)c1c(-c2cccc([N+](=O)[O-])c2)csc1N	-14%	22µM*[quencher]	7%	30µM*	?	-25%
COC(=O)[C@@]1(Cc2ccc(OC)cc2)[C@H]2c3cc(C(=O)N4CCCC4)n(Cc4ccccc4)c3C[C@H]2CN1C(=O)c1ccccc1	/	/	/	3%	/	/
COc1cccc(C2=CC(c3ccc(C)cc3)n3ncnc3N2)c1 (centres undefined)	-10%	-7%	-4%	/	-4%	/
NC(=S)N=Nc1c(O)cc(O)c2[nH]c(=O)ccc12	/	/	/	7.5µM*	/	?
CCOC(=O)c1c(NC(=O)Cn2nc(C(F)(F)F)cc2C)sc(C)c1C	14%	2%	3%	27µM*	1%	-10%
C/C(CC(=O)NCc1ccc(F)cc1)=N\NC(N)=S	56µM*	1%	-1%	-29%	-5%	-9%
CCOc1ccc(N2C(=O)CS/C2=C(\C(Cl)=C(Cl)Cl)[N+](=O)[O-])cc1	2%	?	?	-14%	16µM*	18%
Cc1cc2nc(CSc3ccccc3)cc(=O)n2[nH]1	-15%	-5%	4%	21µM*	-6%	13%
COc1cccc(OCCCCN2CC(C)OC(C)C2)c1 (centres undefined)	-28%	4%	0%	1%	-7%	3%
O=C(CN1CCCc2ccccc21)NC(=O)NCc1ccccc1	26%	-17%	9%	-8%	-2%	-13%
C=CCNC1=C2C[C@@H](C)C[C@H](OC)[C@H](O)[C@@H](C)/C=C(\C)[C@H](OC(N)=O)[C@@H](OC)/C=C/C=C(\C)C(=O)NC(=CC1=O)C2=O	30%	-21%[11.6 µM]	7%[11.6 µM]	/	-24%[11.5 µM]	-13%
Nn1c(Cc2ccccc2)n[nH]c1=S	9%	-6%[2.34 µM]	-5%[2.34 µM]	0%	-11%	23%
CCCCCCCCCCCCCC[C@@H](O)[C@@H](O)[C@@H](N)CO	?	/	/	/	/	67%
COC(=O)[C@]12CCCCC=C1N(Cc1cccc3ccccc13)C(=O)[C@H](CC(=O)NCCC(C)C)C2	/	/	/	-11%	/	/
COc1ccc(-c2nc(CS(=O)(=O)CC(=O)Nc3cccc(C(C)=O)c3)c(C)o2)cc1	0%	/	/	-15%	/	2%
Cc1cc(NC(=O)c2cc3cccc([N+](=O)[O-])c3[nH]2)ccc1F	-24%	25µM*[quencher]	?	-6%	/	0%
C=CC[n+]1c(-c2ccc(OC)cc2)csc1NNC(=O)Nc1ccccc1	50µM*	?	1%	-2%	?	-1%
Cc1ccc([C@H]2C(C#N)=C(N)Oc3cc(C)oc(=O)c32)o1	5%	-15%	-6%	?	?	?
C#CCOc1ccc(C2C(C(=O)OC)=C(C)NC3=C2C(=O)c2ccccc23)cc1OCC (centres undefined)	/	11µM*[quencher]	-4%	/	?	-4%

Screening data from PubChem.
